# In article PMC4242493, “Sequence specificity incompletely defines the genome-wide occupancy of Myc”:
# Whole data set: some 33,000 sequences, median “normalized occupancy” near 0.075, cut for the highest 2% near 0.095. This excerpt belongs to a sample that is enriched for the highest values.
# Target: MaxL homodimer (Homo sapiens, UniProt P61244 1-160)
# Test: universal protein-binding microarray (PBM); PBS-based mixture, 10 nM His-tagged protein dimer, 2% milk, 200 ng/uL BSA, 50 ng/uL salmon testes DNA, 0.02% TX-100; detection with Alexa 488 anti-His antibody;; high values mean tight binding
# Conditions: protein: recombinant; tags: C-terminal His-tag (pET21a); chain copies: 2; dsDNA, one strand shown
# How it was run: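 Binding occupancy is a fluorescence intensity normalised to the intensity of the highest-ranked sequence word. Those intensities came from 8-mers on Agilent 4 x 44 K 'all 10-mer' universal arrays incubated with 10 nM His-tagged protein dimer. Bound protein was detected with 10 ng/μL fluorophore-conjugated anti-His antibody before scanning on a GenePix 4400A.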
# Sequence of MaxL homodimer (P61244 whole entry): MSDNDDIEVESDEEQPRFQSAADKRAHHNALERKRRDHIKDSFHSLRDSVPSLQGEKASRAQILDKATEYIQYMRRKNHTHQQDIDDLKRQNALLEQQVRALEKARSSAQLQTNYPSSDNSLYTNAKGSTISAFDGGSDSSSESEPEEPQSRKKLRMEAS
row,Sequence,binding signal
1,TACATGGA,0.0848 normalized occupancy
2,ACACATGA,0.107 normalized occupancy
3,CTAATATA,0.0824 normalized occupancy
4,CGCATGAG,0.0969 normalized occupancy
5,AACATATG,0.1 normalized occupancy
6,TATGCATA,0.0811 normalized occupancy
7,ATGCCAAA,0.0777 normalized occupancy
8,GATGCCCC,0.0764 normalized occupancy
9,CCATGTGA,0.154 normalized occupancy
10,AGAGCCGA,0.0723 normalized occupancy
11,AAGAGGCA,0.0761 normalized occupancy
12,ACCACGTA,0.0816 normalized occupancy
13,GAGCGTGC,0.0887 normalized occupancy
14,GTACGGAA,0.0756 normalized occupancy
15,CGTGCACA,0.0958 normalized occupancy
16,GCATGTGA,0.157 normalized occupancy
17,CCCGCGGG,0.0758 normalized occupancy
18,ATGTGTGG,0.0891 normalized occupancy
19,GAAACGCC,0.0758 normalized occupancy
20,ACTCTGAA,0.0737 normalized occupancy
21,ACAGGTTG,0.0821 normalized occupancy
22,CTTGTAAC,0.0775 normalized occupancy
23,ATAAGCTG,0.0801 normalized occupancy
24,GCCAACCC,0.08 normalized occupancy
25,CCATGCCG,0.1 normalized occupancy

row,Sequence,binding signal
1,CGTGACCC,0.0843 normalized occupancy
2,AGATGCTG,0.078 normalized occupancy
3,AAATGTGG,0.088 normalized occupancy
4,ATACCACG,0.0991 normalized occupancy
5,AGCGTTAC,0.0823 normalized occupancy
6,AAGCGTAT,0.0722 normalized occupancy
7,GTTAGAAA,0.0757 normalized occupancy
8,CACGCGAC,0.131 normalized occupancy
9,ACCACGAG,0.115 normalized occupancy
10,GTGACCCA,0.0762 normalized occupancy
11,AATTTCTA,0.0767 normalized occupancy
12,CAATGCCG,0.0728 normalized occupancy
13,AACGTTAC,0.0772 normalized occupancy
14,GTGTGTCA,0.0887 normalized occupancy
15,AACGTGGT,0.125 normalized occupancy
16,CGCATTCA,0.0752 normalized occupancy
17,ACGTGTCC,0.0932 normalized occupancy
18,CATGAGGA,0.106 normalized occupancy
19,AGGCACAG,0.075 normalized occupancy
20,AGTGTTCA,0.0774 normalized occupancy
21,ACGTGAGA,0.0981 normalized occupancy
22,GACGCCTC,0.0726 normalized occupancy
23,CATGTTTC,0.0831 normalized occupancy
24,CTTATGGC,0.0778 normalized occupancy
25,GCGACAGA,0.0794 normalized occupancy

row,Sequence,binding signal
1,ACGCACGG,0.0828 normalized occupancy
2,GGAGAGAC,0.0742 normalized occupancy
3,AGTGCGCC,0.0735 normalized occupancy
4,TCACTTAA,0.078 normalized occupancy
5,CCATGCGC,0.121 normalized occupancy
6,AGTTTGAA,0.0729 normalized occupancy
7,CGCGTGGA,0.147 normalized occupancy
8,GCCGTGCA,0.0768 normalized occupancy
9,TAGTGGCA,0.0787 normalized occupancy
10,AGTGCCTC,0.0729 normalized occupancy
11,ATGCGTCC,0.0782 normalized occupancy
12,TACGGGCA,0.0723 normalized occupancy
13,AACCCCTC,0.0767 normalized occupancy
14,AGGTGGGG,0.0822 normalized occupancy
15,ACGTGGAT,0.104 normalized occupancy
16,AATCACCT,0.0853 normalized occupancy
17,CTCCCTCC,0.0789 normalized occupancy
18,CTATGCTA,0.0768 normalized occupancy
19,GGACATGA,0.0803 normalized occupancy
20,CACGTTAC,0.115 normalized occupancy
21,ATAGCGTG,0.104 normalized occupancy
22,ATAAAAGG,0.0778 normalized occupancy
23,CACCTGAG,0.0741 normalized occupancy
24,ACCACGGG,0.0834 normalized occupancy
25,CGCATCTC,0.0769 normalized occupancy

row,Sequence,binding signal
1,ATCCACAA,0.077 normalized occupancy
2,AGCACATC,0.0841 normalized occupancy
3,ACATCCCG,0.0795 normalized occupancy
4,AGACTGTA,0.0748 normalized occupancy
5,CACACGTA,0.0925 normalized occupancy
6,AATGTCAA,0.0742 normalized occupancy
7,ATCCCACG,0.093 normalized occupancy
8,AGTGTGGC,0.0795 normalized occupancy
9,CAGGTGCC,0.0785 normalized occupancy
10,CCGTACAC,0.0886 normalized occupancy
11,TACCTAGA,0.073 normalized occupancy
12,CAATCTCG,0.0753 normalized occupancy
13,CCCGTGAC,0.0826 normalized occupancy
14,ATGCTGGC,0.0864 normalized occupancy
15,TCACACGA,0.0859 normalized occupancy
16,AAGCGTTA,0.0738 normalized occupancy
17,GGAGCCAA,0.0767 normalized occupancy
18,GGAGACAA,0.0754 normalized occupancy
19,CATGTACG,0.0957 normalized occupancy
20,GGCATGGA,0.0929 normalized occupancy
21,ACACGTCT,0.0781 normalized occupancy
22,CACCATGA,0.0873 normalized occupancy
23,GCATGACA,0.088 normalized occupancy
24,GACATTGC,0.0757 normalized occupancy
25,GTCAGAGA,0.073 normalized occupancy

row,Sequence,binding signal
1,CCAGGTCG,0.0731 normalized occupancy
2,CAAATGAG,0.0793 normalized occupancy
3,ACACACGG,0.083 normalized occupancy
4,CCCTCCTC,0.0734 normalized occupancy
5,AAAGGACT,0.076 normalized occupancy
6,TCACGAAA,0.0755 normalized occupancy
7,GCGAACTA,0.0739 normalized occupancy
8,CTGTGATA,0.0741 normalized occupancy
9,GAGAGCAC,0.0743 normalized occupancy
10,CCCATAAG,0.0856 normalized occupancy
11,ATGTGGTC,0.0985 normalized occupancy
12,CTGGTCAC,0.0773 normalized occupancy
13,CATGCTAC,0.0953 normalized occupancy
14,CAGGTGGA,0.0861 normalized occupancy
15,TGAGATAA,0.0797 normalized occupancy
16,GCCCACGA,0.0823 normalized occupancy
17,ACGTTGAC,0.0793 normalized occupancy
18,AAATGCGC,0.0749 normalized occupancy
19,AACCTCTA,0.0738 normalized occupancy
20,GCGTACAA,0.0756 normalized occupancy
21,GATGTAGA,0.0799 normalized occupancy
22,ACCCCCCC,0.0963 normalized occupancy
23,CTCGTGCA,0.1 normalized occupancy
24,CACTTTGA,0.0776 normalized occupancy
25,ATACATGG,0.0876 normalized occupancy

row,Sequence,binding signal
1,ACTTACAA,0.0743 normalized occupancy
2,AGTCCCCC,0.0801 normalized occupancy
3,ACATGGAA,0.0918 normalized occupancy
4,ACACCAGT,0.0764 normalized occupancy
5,ACCCACGA,0.0913 normalized occupancy
6,ATCACGCA,0.0877 normalized occupancy
7,CAGCGGTA,0.0751 normalized occupancy
8,GATTCACC,0.0757 normalized occupancy
9,ACCCCATG,0.102 normalized occupancy
10,AACCCATA,0.0815 normalized occupancy
11,ATCTCGTG,0.0991 normalized occupancy
12,AACGAGGA,0.088 normalized occupancy
13,GTGAGTCA,0.0793 normalized occupancy
14,CACCCACA,0.0789 normalized occupancy
15,CATGCAAG,0.0837 normalized occupancy
16,CCACGTTC,0.0913 normalized occupancy
17,ACCCCATA,0.0838 normalized occupancy
18,TCGTGCAA,0.0766 normalized occupancy
19,AGACGTGG,0.0819 normalized occupancy
20,CGTCGAAC,0.0719 normalized occupancy
21,ATGCCCGG,0.0744 normalized occupancy
22,CCATTCTA,0.0759 normalized occupancy
23,AAGCGTTG,0.076 normalized occupancy
24,ACAATGTG,0.0995 normalized occupancy
25,CTTCATGC,0.0794 normalized occupancy

row,Sequence,binding signal
1,GATGATAA,0.078 normalized occupancy
2,CCACACGA,0.0959 normalized occupancy
3,AAACGTGT,0.1 normalized occupancy
4,ATACGCAG,0.0734 normalized occupancy
5,CTGGACGA,0.0734 normalized occupancy
6,CTCTCAGC,0.0719 normalized occupancy
7,AACGAGTG,0.0753 normalized occupancy
8,CGCATGGA,0.106 normalized occupancy
9,ACACCTGC,0.0956 normalized occupancy
10,CCGTGACA,0.0807 normalized occupancy
11,AACATGAG,0.0999 normalized occupancy
12,GCACGAAA,0.078 normalized occupancy
13,AACATGTC,0.087 normalized occupancy
14,GCAAAGGA,0.0773 normalized occupancy
15,GACGTTGA,0.0764 normalized occupancy
16,ACGTGATA,0.11 normalized occupancy
17,CGTGCTTC,0.0896 normalized occupancy
18,CACGAATG,0.0777 normalized occupancy
19,ACGTGTTC,0.104 normalized occupancy
20,CTATGCAG,0.0757 normalized occupancy
21,ACGCACTA,0.0766 normalized occupancy
22,TACATCTA,0.0787 normalized occupancy
